# System: UCD52 (cells of a triple-negative basal-like breast cancer xenograft)
# Experiment: cell viability of combination (% of vehicle); higher = less cytotoxic
# Conditions: 1 µM; 72 h; partner dose: 10 nM
# Description: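 PDX cells were treated for 72 h with each drug at 1 µM plus carfilzomib (10 nM; 100 nM for WHIM2). Luciferase viability is expressed as percent of vehicle.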
row,SMILES,cell viability of combination
1,CCCCCCCCCCCCCCCC[n+]1ccccc1.[Cl-] [Cetylpyridinium Chloride] + CC(C)C[C@H](NC(=O)[C@H](CCc1ccccc1)NC(=O)CN1CCOCC1)C(=O)N[C@@H](Cc1ccccc1)C(=O)N[C@@H](CC(C)C)C(=O)[C@@]1(C)CO1 [Carfilzomib],48.1
2,CCCCCCCCCCCCCCCC[N+](C)(C)C.[Br-] [Cetrimonium Bromide (CTAB)] + CC(C)C[C@H](NC(=O)[C@H](CCc1ccccc1)NC(=O)CN1CCOCC1)C(=O)N[C@@H](Cc1ccccc1)C(=O)N[C@@H](CC(C)C)C(=O)[C@@]1(C)CO1 [Carfilzomib],53.1
3,Cc1cc(C(C#N)c2ccc(Cl)cc2)c(Cl)cc1NC(=O)c1cc(I)cc(I)c1O (stereo not given) [Closantel] + CC(C)C[C@H](NC(=O)[C@H](CCc1ccccc1)NC(=O)CN1CCOCC1)C(=O)N[C@@H](Cc1ccccc1)C(=O)N[C@@H](CC(C)C)C(=O)[C@@]1(C)CO1 [Carfilzomib],65.7
4,CCCCCCCCCCCC[N+](C)(C)CCOc1ccccc1.[Br-] [Domiphen Bromide] + CC(C)C[C@H](NC(=O)[C@H](CCc1ccccc1)NC(=O)CN1CCOCC1)C(=O)N[C@@H](Cc1ccccc1)C(=O)N[C@@H](CC(C)C)C(=O)[C@@]1(C)CO1 [Carfilzomib],57.1
5,Cc1cc(C(C#N)c2ccc(Cl)cc2)c(Cl)cc1NC(=O)c1cc(I)cc(I)c1[O-].[Na+] (stereo not given) [Closantel Sodium] + CC(C)C[C@H](NC(=O)[C@H](CCc1ccccc1)NC(=O)CN1CCOCC1)C(=O)N[C@@H](Cc1ccccc1)C(=O)N[C@@H](CC(C)C)C(=O)[C@@]1(C)CO1 [Carfilzomib],65.9

# Source: the supplement of paper PMC6992640
